# Experimental data reported in PubChem BioAssay.
# Several values for one entry are separate records, joined by “and”; a condition that tells them apart may be missing. Equal entries are not always repeated. Inconclusive results are not listed. For part of these data: Potency and affinity values are given separately. Activity calls are given as the source filed them.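 Rule for the calls, unless noted: active = luciferase signal above three times the same-plate solvent-only control wells; inactive = the rest.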
# Experiments:
# [1] = P. berghei load reduction in hepatocytes – cell-based, HepG2, luciferase luminescence, HepG2 viability, primary screen (AID 624349; in the data active = parasite load remaining mostly below about 12%, no sharp cut-off; inactive = mostly above about 10%;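 note: 100% = mean of DMSO negative control wells on the same plate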); conditions: P. berghei liver stage in HepG2, luciferase luminescence, concentration not given here; parasite load remaining: stronger effect = lower value; viability: measured here: HepG2 viability without parasites
# [2] = EMT-state selective cytotoxicity in co-culture – imaging, PC-3E GFP, TEM4-18 mCherry, primary screen (AID 1345086;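 active = compounds killing one labelled cell type while sparing the other, by normalised counts and ratio limits, not self-fluorescent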;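 for all read-outs here: cells exposed to compound for 72 h before imaging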;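 for red/green cell ratio (normalised): normalised mesenchymal count divided by normalised epithelial count so high means epithelial killing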); conditions: PC-3E GFP / TEM4-18 mCherry co-culture, imaging cell counts, at 1 µM; for red/green cell ratio (normalised): actives lie on both sides, counts scaled to control wells, 1 = unselective
# [3] = viability loss with induced miR-34 in A549 – imaging, A549 dox-inducible miR-34, nuclei and caspase counts, primary screen (AID 1347080;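 active = compounds whose cell count with miR-34 switched on is under 0.7 times the count with it off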); conditions: A549 miR-34 inducible, Hoechst nuclei count, 48 h
# [4] = biological target: ATP-dependent translocase ABCB1 (Homo sapiens) (UniProt P08183); experiment: P-glycoprotein substrate transport blockade – cell-based (AID 377; in the data active = fluorescence slope change above about 50%); conditions: MDR1-expressing cells, fluorescent substrate accumulation slope; stronger effect = higher value; concentration not given here
# Chain of ATP-dependent translocase ABCB1 (Homo sapiens) (P08183 whole entry, looked up): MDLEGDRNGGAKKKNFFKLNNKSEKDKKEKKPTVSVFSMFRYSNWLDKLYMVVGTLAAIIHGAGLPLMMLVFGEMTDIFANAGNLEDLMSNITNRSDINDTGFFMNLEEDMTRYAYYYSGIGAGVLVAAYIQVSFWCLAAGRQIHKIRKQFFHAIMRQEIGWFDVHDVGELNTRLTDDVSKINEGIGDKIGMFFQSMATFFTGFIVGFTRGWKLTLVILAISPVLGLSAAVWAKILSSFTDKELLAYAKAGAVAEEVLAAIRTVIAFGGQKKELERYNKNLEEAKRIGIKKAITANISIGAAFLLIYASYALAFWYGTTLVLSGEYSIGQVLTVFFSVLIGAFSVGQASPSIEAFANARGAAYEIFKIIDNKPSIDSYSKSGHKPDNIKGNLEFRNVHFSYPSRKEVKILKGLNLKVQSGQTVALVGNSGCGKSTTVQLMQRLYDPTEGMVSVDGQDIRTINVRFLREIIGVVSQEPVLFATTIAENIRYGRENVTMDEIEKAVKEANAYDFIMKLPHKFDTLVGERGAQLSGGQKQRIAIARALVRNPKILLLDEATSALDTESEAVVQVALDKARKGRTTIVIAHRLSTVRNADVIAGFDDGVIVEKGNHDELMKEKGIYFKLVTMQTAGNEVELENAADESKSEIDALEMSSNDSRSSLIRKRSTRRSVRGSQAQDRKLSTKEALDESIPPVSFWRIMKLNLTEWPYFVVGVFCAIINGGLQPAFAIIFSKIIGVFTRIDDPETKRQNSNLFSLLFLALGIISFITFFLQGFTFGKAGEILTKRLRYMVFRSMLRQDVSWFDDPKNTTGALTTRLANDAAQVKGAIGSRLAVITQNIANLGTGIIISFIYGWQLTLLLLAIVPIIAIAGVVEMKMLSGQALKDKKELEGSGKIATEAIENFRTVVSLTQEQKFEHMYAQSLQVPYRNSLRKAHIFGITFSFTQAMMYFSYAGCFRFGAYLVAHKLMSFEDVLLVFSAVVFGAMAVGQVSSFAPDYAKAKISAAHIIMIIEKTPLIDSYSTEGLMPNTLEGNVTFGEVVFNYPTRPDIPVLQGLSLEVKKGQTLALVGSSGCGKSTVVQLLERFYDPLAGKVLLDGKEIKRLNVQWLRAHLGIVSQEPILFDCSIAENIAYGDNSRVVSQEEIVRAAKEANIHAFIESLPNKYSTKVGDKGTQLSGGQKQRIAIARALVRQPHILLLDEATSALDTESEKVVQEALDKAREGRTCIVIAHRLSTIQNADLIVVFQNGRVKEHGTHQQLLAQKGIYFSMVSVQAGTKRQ
# [5] = antimalarial activity against Dd2 strain (AID 2302;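 active = growth inhibition above 50% at the single 2 µM test dose, taken to imply half-maximal potency below 2 µM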;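 note: 0% = DMSO untreated growth and 100% = chloroquine plus artemisinin killed control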); conditions: P. falciparum Dd2 in RBCs, LDH growth readout, 72 h; at 2 µM; stronger effect = higher value
# [6] = human hepatoma cell viability loss – ATP luminescence, cytotoxicity control for P. falciparum antimalarial project, primary screen (AID 2303;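 active = inhibition above 50%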;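 note: 0% = DMSO wells and 100% = digitonin-killed cells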); conditions: HepG2 viability, 24-48 h, at 10 µM, stronger effect = higher value
# [7] = biological target: L-lactate dehydrogenase (Plasmodium falciparum (isolate CDC / Honduras)) (UniProt Q27743); experiment: PfLDH activity inhibition – cell lysate, 3D7 strain, counter-screen for P. falciparum growth inhibition project (AID 2304; call rule not given here;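 note: 0% = vehicle and 100% = reference inhibitor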); conditions: P. falciparum 3D7 crude extract, LDH APAD/NBT absorbance; at 2 µM; stronger effect = higher value
# Chain of L-lactate dehydrogenase (Plasmodium falciparum (isolate CDC / Honduras)) (Q27743 whole entry, looked up): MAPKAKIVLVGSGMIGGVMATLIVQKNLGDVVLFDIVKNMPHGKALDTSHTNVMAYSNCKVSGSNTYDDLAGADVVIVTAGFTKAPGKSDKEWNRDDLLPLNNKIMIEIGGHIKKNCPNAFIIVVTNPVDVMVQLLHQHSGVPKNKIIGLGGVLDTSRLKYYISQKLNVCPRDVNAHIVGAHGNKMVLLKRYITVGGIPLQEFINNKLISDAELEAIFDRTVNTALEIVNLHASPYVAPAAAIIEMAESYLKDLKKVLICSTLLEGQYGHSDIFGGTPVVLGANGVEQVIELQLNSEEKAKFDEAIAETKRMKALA
# [8] = inhibition of 3D7 malaria parasite growth – strain 3D7 (AID 2306; call rule not given here;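 note: 0% = DMSO wells and 100% = chloroquine plus artemisinin control wells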); conditions: P. falciparum 3D7 erythrocytic growth, LDH absorbance, 72 h; at 2 µM; stronger effect = higher value
# [9] = compounds altering viability of human ES cells (AID 493140; call rule not given here;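 note: cells exposed to compounds for four days before counting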); conditions: human embryonic stem cell survival screen; stronger effect = higher value
# [10] = MELAS cybrid and Rieske KO viability enhancers – cell-based, MELAS cybrids, Rieske KO mouse fibroblasts, CellTiter-Glo, primary screen (AID 1508586;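 active = mean z-score across replicates of 1.96 or higher in either the MELAS or the Rieske mutant cell line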;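 note: z relative to plate mean and SD of compound and empty wells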); conditions: low glucose
# [11] = biological target: Mitogen-activated protein kinase 7 (Homo sapiens) (UniProt Q13164); experiment: Gal4-ERK5 driven luciferase induction – cell-based, HTS, primary screen (AID 1508626); conditions: HeLa Gal4-ERK5 transactivation, 18 h, at 5 µM, stronger effect = higher value;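 note: luciferase driven by Gal4-ERK5 fusion binding five Gal4 sites before minimal TATA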
# Chain of Mitogen-activated protein kinase 7 (Homo sapiens) (Q13164 whole entry, looked up, the tested form may be a part): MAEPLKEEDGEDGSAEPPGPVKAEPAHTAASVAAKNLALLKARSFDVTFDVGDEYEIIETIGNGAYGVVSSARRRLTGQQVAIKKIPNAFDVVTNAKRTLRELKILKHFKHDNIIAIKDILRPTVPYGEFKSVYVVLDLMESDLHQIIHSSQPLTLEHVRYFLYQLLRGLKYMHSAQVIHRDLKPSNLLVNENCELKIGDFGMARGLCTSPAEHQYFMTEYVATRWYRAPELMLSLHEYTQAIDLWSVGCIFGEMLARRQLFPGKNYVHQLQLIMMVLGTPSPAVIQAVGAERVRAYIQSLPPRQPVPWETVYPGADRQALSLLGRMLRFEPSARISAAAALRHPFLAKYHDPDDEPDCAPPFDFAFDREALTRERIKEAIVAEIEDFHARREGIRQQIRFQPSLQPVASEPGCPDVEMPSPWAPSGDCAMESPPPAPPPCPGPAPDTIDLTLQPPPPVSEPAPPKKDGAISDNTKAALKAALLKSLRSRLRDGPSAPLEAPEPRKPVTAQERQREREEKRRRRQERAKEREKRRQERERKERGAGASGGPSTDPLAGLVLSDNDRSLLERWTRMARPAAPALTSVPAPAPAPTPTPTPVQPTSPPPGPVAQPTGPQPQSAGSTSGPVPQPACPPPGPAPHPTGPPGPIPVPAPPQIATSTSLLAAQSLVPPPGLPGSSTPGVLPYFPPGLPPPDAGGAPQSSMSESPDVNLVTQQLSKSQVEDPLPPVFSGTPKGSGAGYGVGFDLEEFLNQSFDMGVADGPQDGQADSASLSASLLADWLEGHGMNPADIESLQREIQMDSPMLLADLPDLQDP
# [12] = galactose survival enhancers in mitochondrial complex I cybrids – cell-based, galactose medium, ATP luminescence, primary screen (AID 1645843;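 active = z-score of at least 1.8 in each of two replicates, scored against plate mean and spread of sample wells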;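 note: positive z means more ATP and so rescue of galactose-driven cybrid death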); conditions: complex I mutant cybrid cells, 72 h, stronger effect = higher value
# [13] = blockers of polyQ-driven CASP3 activation – cell-based (AID 1583); conditions: polyglutamine-induced caspase-3 activation, cell assay; stronger effect = higher value;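 tested at 10 µM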
# [14] = yeast 75Q aggregation reduction – 75Q-TubU reporter (AID 1593); conditions: Yeast 75Q polyglutamine aggregation reporter
# [15] = restoration of touch response, mutant HTT neurons – whole organism, C. elegans mechanosensory neurons, N-terminal huntingtin (AID 1599); conditions: C. elegans polyQ-huntingtin mechanosensory neurons, stronger effect = higher value
# [16] = blockers of cytochrome c efflux from mitochondria – biochemical, purified mitochondria (AID 1603); conditions: stronger effect = lower value;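 note: mouse liver mitochondria challenged with calcium chloride; signal normalized to the plate average as 100%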
# [17] = polyglutamine aggregate formation blockers (AID 1604); conditions: polyglutamine-induced protein aggregation inhibition assay; stronger effect = higher value; tested at 2.5 µM
# [18] = glutamate transport activators, MN-1 cells, MN-1 cell line (AID 1612); conditions: MN-1 motor neuron cells, stronger effect = higher value;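 note: tested at 1 µM final; 0% = mean of DMSO vehicle wells on each plate; positive means more glutamate uptake than control and negative means less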
# [19] = GFP-Q80 aggregate reduction, neuronal-like cells, cell-based, NGF-treated PC12, GFPQ80 (AID 1614); conditions: PC12 NGF-treated GFP-polyQ80 inclusion reduction;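 note: lower means fewer inclusions and 0 means no inclusions at all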
# [20] = 75Q-TubH aggregate inhibition, S. cerevisiae, yeast (AID 1616); conditions: S. cerevisiae 75Q-TubH polyglutamine aggregation suppression; stronger effect = higher value
# [21] = blockers of cellular phospholipid synthesis – cell-based, LOPAC library, screen 4, primary screen (AID 1347384; call rule not given here); conditions: animal cells, phospholipid biosynthesis inhibition screen; at 10 µM
# [22] = compounds altering HSF1 focus formation in cells – imaging, Selleck Cancer Library (AID 1347162; in the data active = plate-normalised HSF1 focus index below about 0.46); conditions: human cells, HSF1 nuclear foci imaging, at 10 µM; SSMD: measured here: HSF1 foci SSMD mean; cell count: measured here: cell number; plate-normalised HSF1 focus index: stronger effect = lower value
# [23] = measured here: epithelial PC-3E GFP cell survival
# [24] = measured here: mesenchymal TEM4-18 mCherry cell survival
# [25] = MELAS cybrid survival, CellTiter-Glo 48 h, stronger effect = higher value
# [26] = Rieske KO mouse fibroblast survival, CellTiter-Glo 72 h
smiles,measurement,setting,value
CCCCC(=O)O[C@]1(C(=O)CO)CCC2C3CCC4=CC(=O)CC[C@]4(C)C3[C@@H](O)C[C@@]21C (stereo partly specified),parasite load remaining,[1],79% (inactive)
same,viability,[1],98.3%
same,red/green cell ratio (normalised),[2],1.41 (inactive)
same,normalised cell number,[2]; [23],0.69
same,normalised cell number,[2]; [24],0.97
same,fold change,"[3]; stronger effect = lower value, cell number ratio, induced over uninduced",0.833 (inactive)
same,fold change,[3]; measured here: relative caspase fold change +Dox/-Dox,3.05
same,cell count,"[3]; measured here: total cells with miR-34 induction, stronger effect = lower value",7620
same,cell count,[3]; measured here: total cells without miR-34 induction,9140
CN(Cc1cnc2nc(N)nc(N)c2n1)c1ccc(C(=O)NC(CCC(=O)O)C(=O)O)cc1 (stereo unspecified),fluorescence slope change,[4],-5.4% (inactive)
same,growth inhibition,[5],66% (active)
same,inhibition,[6],65% (active)
same,inhibition,[7],-1% (inactive)
same,growth inhibition,[8],91% (active)
same,survival,[9],10.7 (inactive)
same,z-score,[10]; [25],-0.53 (inactive) and 1.15 (inactive)
same,z-score,[10]; [26],0.183 and -0.283
same,luciferase signal,[11],32 AU (inactive)
same,z-score,[12],-1.2 (inactive)
CC1OC1P(=O)(O)O (stereo unspecified),inhibition,[13],-3.29%
same,score,[14],1.42
same,rescue above control,[15],16.3
same,cytochrome c release ratio,[16],6.79
same,inhibition of aggregation,[17],83.9%
same,glutamate uptake change,[18],-1.38%
same,inclusion score,[19],2
same,aggregation suppression score,[20],1.43
same,outcome,[21],inactive
CC(=O)O[C@@]12CO[C@@H]1C[C@H](O)[C@@]1(C)C(=O)[C@H](O)C3=C(C)[C@@H](OC(=O)[C@H](O)[C@@H](NC(=O)OC(C)(C)C)c4ccccc4)C[C@@](O)([C@@H](OC(=O)c4ccccc4)C12)C3(C)C (stereo partly specified),SSMD,[22],1.92
same,cell count,[22],6830
same,plate-normalised HSF1 focus index,[22],1.1 (inactive)
CC(C)=CCC/C(C)=C/COc1ccc2ccc(=O)oc2c1,outcome,[21],inactive
same,luciferase signal,[11],76 AU (inactive)
C[C@H](N[C@@H](CCc1ccccc1)C(=O)O)C(=O)N1CCC[C@H]1C(=O)O,z-score,[10]; [25],0.249 (inactive)
same,z-score,[10]; [26],-0.206
S=c1ccss1,red/green cell ratio (normalised),[2],1.04 (inactive)
same,normalised cell number,[2]; [23],1.15
same,normalised cell number,[2]; [24],1.2
same,luciferase signal,[11],52 AU (inactive)
O=C(/C=C/c1ccc(O)cc1)c1ccccc1O,red/green cell ratio (normalised),[2],0.93 (inactive)
same,normalised cell number,[2]; [23],1.02
same,normalised cell number,[2]; [24],0.94
same,luciferase signal,[11],96 AU (inactive)
CC1(C)CC[C@]2(C(=O)O)CC[C@]3(C)C(=CCC4[C@@]5(C)CC[C@@H](O)C(C)(C)C5CC[C@]43C)C2C1 (stereo partly specified),red/green cell ratio (normalised),[2],1 (inactive)
same,normalised cell number,[2]; [23],0.94
same,normalised cell number,[2]; [24],0.95
same,luciferase signal,[11],16 AU (inactive)
CC(CCC(=O)O)[C@H]1CCC2C3C[C@H](O)[C@@H]4C[C@H](O)CC[C@]4(C)C3CC[C@@]21C (stereo partly specified),red/green cell ratio (normalised),[2],0.83 (inactive)
same,normalised cell number,[2]; [23],1.24
same,normalised cell number,[2]; [24],1.03
same,luciferase signal,[11],60 AU (inactive)
CC(=O)O[C@@H]1CC[C@@]2(C)C(CC[C@]3(C)C2CC=C2C4CC(C)(C)CC[C@]4(C(=O)O)CC[C@]23C)C1(C)C (stereo partly specified),red/green cell ratio (normalised),[2],0.84 (inactive)
same,normalised cell number,[2]; [23],1.04
same,normalised cell number,[2]; [24],0.87
same,luciferase signal,[11],44 AU (inactive)
O=S(=O)(O)c1cc(N=C=S)ccc1/C=C/c1ccc(N=C=S)cc1S(=O)(=O)O,red/green cell ratio (normalised),[2],0.86 (inactive)
same,normalised cell number,[2]; [23],1.29
same,normalised cell number,[2]; [24],1.11
same,luciferase signal,[11],52 AU (inactive)
O=c1cccc2ccc(O)c(O)c2c1O,red/green cell ratio (normalised),[2],1.04 (inactive)
same,normalised cell number,[2]; [23],0.98
same,normalised cell number,[2]; [24],1.02
same,luciferase signal,[11],44 AU (inactive)
C/C1=C/CC(C)(C)/C=C/C/C(C)=C/CC1,red/green cell ratio (normalised),[2],0.95 (inactive)
same,normalised cell number,[2]; [23],1.06
same,normalised cell number,[2]; [24],1.01
same,luciferase signal,[11],60 AU (inactive)
CCCc1cc(OC)c2c(c1)OCO2,red/green cell ratio (normalised),[2],1.07 (inactive)
same,normalised cell number,[2]; [23],0.92
same,normalised cell number,[2]; [24],0.98
same,luciferase signal,[11],216 AU (inactive)
COC1=CC(=O)C(O)=C/C1=C\C=C\c1ccccc1,red/green cell ratio (normalised),[2],1.11 (inactive)
same,normalised cell number,[2]; [23],0.95
same,normalised cell number,[2]; [24],1.06
same,luciferase signal,[11],12 AU (inactive)
COc1ccc(-c2cc(=O)c3c(O)cc(OC)c(OC)c3o2)c(OC)c1,red/green cell ratio (normalised),[2],1.02 (inactive)
same,normalised cell number,[2]; [23],0.97
same,normalised cell number,[2]; [24],0.99
same,luciferase signal,[11],108 AU (inactive)
C=CC(C1=CC(=O)C=CC1=O)c1ccccc1 (stereo unspecified),red/green cell ratio (normalised),[2],0.88 (inactive)
same,normalised cell number,[2]; [23],1.13
same,normalised cell number,[2]; [24],1
same,luciferase signal,[11],64 AU (inactive)
CC(=O)OCC(=O)[C@@]1(O)CCC2C3CCC4=CC(=O)C=C[C@]4(C)[C@@]3(F)[C@@H](O)C[C@@]21C (stereo partly specified),red/green cell ratio (normalised),[2],0.75 (inactive)
same,normalised cell number,[2]; [23],1.27
same,normalised cell number,[2]; [24],0.95
same,luciferase signal,[11],76 AU (inactive)
Cc1cc(O)c(C=O)c2c1C(=O)Oc1c(COC(=O)/C=C/C(=O)O)c(O)c(C(=O)O)c(C)c1O2,red/green cell ratio (normalised),[2],1.12 (inactive)
same,normalised cell number,[2]; [23],1.12
same,normalised cell number,[2]; [24],1.25
same,luciferase signal,[11],16 AU (inactive)
C=C[C@@]1(C)CC(=O)[C@@]2(O)[C@](C)(O1)[C@@H](O)[C@@H](O)C1C(C)(C)CC[C@H](O)[C@@]12C (stereo partly specified),red/green cell ratio (normalised),[2],1.15 (inactive)
same,normalised cell number,[2]; [23],0.91
same,normalised cell number,[2]; [24],1.05
same,luciferase signal,[11],80 AU (inactive)
C=C[C@@H](C1=CC(=O)C(OC)=C(OC)C1=O)c1ccccc1,red/green cell ratio (normalised),[2],0.99 (inactive)
same,normalised cell number,[2]; [23],1.04
same,normalised cell number,[2]; [24],1.04
same,luciferase signal,[11],136 AU (inactive)
COc1cc2c(cc1OC)-c1c(oc3cc(O)cc(O)c3c1=O)CO2,red/green cell ratio (normalised),[2],1.08 (inactive)
same,normalised cell number,[2]; [23],1.02
same,normalised cell number,[2]; [24],1.09
same,luciferase signal,[11],16 AU (inactive)
CC(=O)OC/C=C(\C)CC/C=C(\C)CC/C=C(\C)CC/C=C(\C)CC/C=C(\C)CC/C=C(\C)CC/C=C(\C)CC/C=C(\C)CCC=C(C)C,red/green cell ratio (normalised),[2],0.99 (inactive)
same,normalised cell number,[2]; [23],1.05
same,normalised cell number,[2]; [24],1.04
same,luciferase signal,[11],84 AU (inactive)
CC(=O)Oc1cc2c(c(C)c1OC(C)=O)CC=C1[C@@]2(C)CC[C@@]2(C)C3C[C@](C)(C(=O)O)CC[C@]3(C)CC[C@]12C (stereo partly specified),red/green cell ratio (normalised),[2],0.58 (inactive)
same,normalised cell number,[2]; [23],1.06
same,normalised cell number,[2]; [24],0.62
same,luciferase signal,[11],48 AU (inactive)
